Several values for one entry are separate records, joined by “and”; a condition that tells them apart may be missing. Identical values can stand only once. Results filed as inconclusive are left out. Activity calls are given as the source filed them.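 The calls were made as follows, unless noted: active = normalized viability below 100% at a tested concentration; inactive = the rest.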
Assays:
[1] = test system: Aerobactin synthetase IucA (Klebsiella pneumoniae); experiment: inhibition of K. pneumoniae IucA enzyme – biochemical, Tocris library, absorbance (AID 1345561; call rule not given here;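 also: 100% = enzyme without compound and 0% = no enzyme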); settings: purified IucA enzyme assay, absorbance (OD) read-out; stronger effect = lower value;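 tested at 8 µM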
[2] = viability loss in pontine glioma line – cell-based, SU-DIPG-XIII, MIPE4.0, CellTiter-Glo, qHTS, dose response (AID 1347061; cut-off not given, nearly all actives have AC50 up to about 37 µM;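 also: cells exposed to compound for 48 hours before readout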); settings: CellTiter-Glo ATP luminescence
[3] = viability loss in pontine glioma line – cell-based, JHH-DIPG-1, MIPE4.0, CellTiter-Glo, qHTS, dose response (AID 1347062; cut-off not given, nearly all actives have AC50 up to about 27 µM); settings: JHH-DIPG-1 viability, CellTiter-Glo ATP luminescence
[4] = viability loss with induced miR-34 in A549 – imaging, A549 dox-inducible miR-34, nuclei and caspase counts, primary screen (AID 1347080;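 active = compounds whose cell count with miR-34 switched on is under 0.7 times the count with it off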); settings: A549 miR-34 inducible, Hoechst nuclei count, 48 h
[5] = compounds altering HSF1 focus formation in cells – imaging, Selleck Cancer Library (AID 1347162; in the data active = plate-normalised HSF1 focus index below about 0.46); settings: human cells, HSF1 nuclear foci imaging, at 10 µM; SSMD: measured here: HSF1 foci SSMD mean; cell count: measured here: cell number; plate-normalised HSF1 focus index: stronger effect = lower value
[6] = drug combination growth inhibition, ovarian cancer – cell-based, oncology-focused library, rucaparib conditional, profiling panel (AID 1508598); settings: patient-derived ovarian cancer cells, CellTiter-Glo viability, 144 h, stronger effect = lower value
[7] = galactose survival enhancers in mitochondrial complex I cybrids – cell-based, galactose medium, ATP luminescence, primary screen (AID 1645843;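 active = z-score of at least 1.8 in each of two replicates, scored against plate mean and spread of sample wells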;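 also: positive z means more ATP and so rescue of galactose-driven cybrid death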); settings: complex I mutant cybrid cells, 72 h, stronger effect = higher value
[8] = P. berghei load reduction in hepatocytes – cell-based, HepG2, luciferase luminescence, HepG2 viability, primary screen (AID 624349; in the data active = parasite load remaining mostly below about 12%, no sharp cut-off; inactive = mostly above about 10%;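 also: 100% = mean of DMSO negative control wells on the same plate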); settings: P. berghei liver stage in HepG2, luciferase luminescence, concentration not given here; parasite load remaining: stronger effect = lower value; viability: measured here: HepG2 viability without parasites
[9] = viability loss in pontine glioma line – cell-based, SU-DIPG-XIII, MIPE5.0, CellTiter-Glo, qHTS, dose response (AID 1347064; cut-off not given, nearly all actives have AC50 up to about 23 µM;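 as to AC50: cells exposed to compound for 48 hours before the viability read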); settings: CellTiter-Glo ATP luminescence
[10] = viability loss in pontine glioma line – cell-based, SU-DIPG-XXV, MIPE5.0, CellTiter-Glo, qHTS, dose response (AID 1347065; cut-off not given, nearly all actives have AC50 up to about 26 µM;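 also: cells exposed to compound for 48 hours before ATP readout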); settings: CellTiter-Glo ATP luminescence
[11] = JHH-DIPG-1 glioma cell viability, MIPE5.0 library, CellTiter-Glo luminescence, qHTS (AID 1347067; cut-off not given, nearly all actives have AC50 up to about 26 µM;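 also: cells exposed to compound for 48 hours before readout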); settings: JHH-DIPG-1 glioma viability, CellTiter-Glo ATP luminescence
[12] = growth inhibition of DIPG cells – cell-based, MIPE5.0 library, qHTS (AID 1347068; cut-off not given, nearly all actives have IC50 up to about 30 µM;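 as to IC50: cells exposed to compound for 48 hours before viability readout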); settings: SU-DIPG-XXV viability
[13] = viability loss in pontine glioma line – cell-based, SU-DIPG-IV, MIPE4.0, CellTiter-Glo, qHTS, dose response (AID 1347063; cut-off not given, nearly all actives have AC50 up to about 30 µM;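 also: compound exposure lasted 48 hours before the viability readout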); settings: CellTiter-Glo ATP luminescence
[14] = growth inhibition of DIPG cells – cell-based, MIPE4.0 library, CellTiter-Glo luminescence, qHTS (AID 1347066; cut-off not given, nearly all actives have AC50 up to about 30 µM;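 also: cells exposed to compound for 48 hours before readout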); settings: SU-DIPG-VI viability, CellTiter-Glo ATP luminescence
[15] = MELAS cybrid and Rieske KO viability enhancers – cell-based, MELAS cybrids, Rieske KO mouse fibroblasts, CellTiter-Glo, primary screen (AID 1508586;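 active = mean z-score across replicates of 1.96 or higher in either the MELAS or the Rieske mutant cell line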;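 also: z relative to plate mean and SD of compound and empty wells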); settings: low glucose
[16] = stronger effect = lower value, cell number ratio, induced over uninduced
[17] = measured here: relative caspase fold change +Dox/-Dox
[18] = measured here: total cells with miR-34 induction, stronger effect = lower value
[19] = measured here: total cells without miR-34 induction
[20] = at 0.000305 µM, OCI-C5x cells, with rucaparib 10 µM, 100% = cells with rucaparib alone
[21] = at 0.000305 µM, OCI-C5x cells, without rucaparib
[22] = at 0.000305 µM, OCI-P5x cells, with rucaparib 20 µM, 100% = cells with rucaparib alone
[23] = at 0.000305 µM, OCI-P5x cells, without rucaparib
[24] = at 0.00122 µM, OCI-C5x cells, with rucaparib 10 µM, 100% = cells with rucaparib alone
[25] = at 0.00122 µM, OCI-C5x cells, without rucaparib
[26] = at 0.00122 µM, OCI-P5x cells, with rucaparib 20 µM, 100% = cells with rucaparib alone
[27] = at 0.00122 µM, OCI-P5x cells, without rucaparib
[28] = at 0.00488 µM, OCI-C5x cells, with rucaparib 10 µM, 100% = cells with rucaparib alone
[29] = at 0.00488 µM, OCI-C5x cells, without rucaparib
[30] = at 0.00488 µM, OCI-P5x cells, with rucaparib 20 µM, 100% = cells with rucaparib alone
[31] = at 0.00488 µM, OCI-P5x cells, without rucaparib
[32] = at 0.0195 µM, OCI-C5x cells, with rucaparib 10 µM, 100% = cells with rucaparib alone
[33] = at 0.0195 µM, OCI-C5x cells, without rucaparib
[34] = at 0.0195 µM, OCI-P5x cells, with rucaparib 20 µM, 100% = cells with rucaparib alone
[35] = at 0.0195 µM, OCI-P5x cells, without rucaparib
[36] = at 0.0781 µM, OCI-C5x cells, with rucaparib 10 µM, 100% = cells with rucaparib alone
[37] = at 0.0781 µM, OCI-C5x cells, without rucaparib
[38] = at 0.0781 µM, OCI-P5x cells, with rucaparib 20 µM, 100% = cells with rucaparib alone
[39] = at 0.0781 µM, OCI-P5x cells, without rucaparib
[40] = at 0.313 µM, OCI-C5x cells, with rucaparib 10 µM, 100% = cells with rucaparib alone
[41] = at 0.313 µM, OCI-C5x cells, without rucaparib
[42] = at 0.313 µM, OCI-P5x cells, with rucaparib 20 µM, 100% = cells with rucaparib alone
[43] = at 0.313 µM, OCI-P5x cells, without rucaparib
[44] = at 1.25 µM, OCI-C5x cells, with rucaparib 10 µM, 100% = cells with rucaparib alone
[45] = at 1.25 µM, OCI-C5x cells, without rucaparib
[46] = at 1.25 µM, OCI-P5x cells, with rucaparib 20 µM, 100% = cells with rucaparib alone
[47] = at 1.25 µM, OCI-P5x cells, without rucaparib
[48] = at 5 µM, OCI-C5x cells, with rucaparib 10 µM, 100% = cells with rucaparib alone
[49] = at 5 µM, OCI-C5x cells, without rucaparib
[50] = at 5 µM, OCI-P5x cells, with rucaparib 20 µM, 100% = cells with rucaparib alone
[51] = at 5 µM, OCI-P5x cells, without rucaparib

CC(C)c1onc(-c2c(Cl)cccc2Cl)c1COc1ccc(/C=C/c2cccc(C(=O)O)c2)c(Cl)c1
5650: cell count [4, 19]
5590: cell count [4, 18]
6870: cell count [5]
active: viability [6, 20] 95.7% | viability [6, 22] 90.8% | viability [6, 23] 87.3% | viability [6, 25] 97.6% | viability [6, 26] 99.3% | viability [6, 27] 89.4% | viability [6, 29] 97.6% | viability [6, 31] 91.9% | viability [6, 33] 98.1% | viability [6, 35] 98.8% | viability [6, 36] 99.7% | viability [6, 39] 97.9% | viability [6, 40] 97.6% | viability [6, 41] 97.8% | viability [6, 45] 97.1% | viability [6, 48] 76.1% | viability [6, 49] 89.5% | viability [6, 50] 99.6% | viability [6, 51] 98.8%
1.32: fold change [4, 17]
inactive: remaining activity [1] 99.1% | outcome [2] | outcome [3] | fold change [4, 16] 0.989 | plate-normalised HSF1 focus index [5] 1.11 | viability [6, 21] 107% | viability [6, 24] 107% | viability [6, 28] 103% | viability [6, 30] 102% | viability [6, 32] 101% | viability [6, 34] 100% | viability [6, 37] 105% | viability [6, 38] 104% | viability [6, 42] 106% | viability [6, 43] 100% | viability [6, 44] 102% | viability [6, 46] 103% | viability [6, 47] 101% | z-score [7] -0.665
2.06: SSMD [5]

Cc1ccccc1C(=O)c1ccc(Nc2ccc(Br)cc2N)cc1Cl
inactive: parasite load remaining [8] 40.9% | remaining activity [1] 120% | outcome [2] | fold change [4, 16] 0.938 | z-score [7] -0.695
active: AC50 [9] 20.9 µM | AC50 [10] 18.6 µM | AC50 [11] 23.5 µM | IC50 [12] 23.5 µM
7220: cell count [4, 19]
76.7%: viability [8]
6770: cell count [4, 18]
1.33: fold change [4, 17]

COc1ccc(Nc2nccc(NCCO)n2)cc1
inactive: remaining activity [1] 124% | outcome [2] | outcome [3] | outcome [13] | outcome [9] | outcome [10] | outcome [14] | outcome [11] | outcome [12] | fold change [4, 16] 0.983 and 0.953 | z-score [7] -0.315
6320 and 9660: cell count [4, 19]
6220 and 9200: cell count [4, 18]
2.19 and 1.76: fold change [4, 17]

O=C(O)Cc1cccc(OCCCN(Cc2cccc(C(F)(F)F)c2Cl)CC(c2ccccc2)c2ccccc2)c1
7570 and 3160: cell count [4, 18]
0.414: SSMD [5]
0.748 and 1.3: fold change [4, 17]
-0.731: z-score ([15]; Rieske KO mouse fibroblast survival, CellTiter-Glo 72 h)
8580 and 2370: cell count [4, 19]
6290: cell count [5]
inactive: remaining activity [1] 110% | outcome [3] | fold change [4, 16] 0.882 and 1.33 | plate-normalised HSF1 focus index [5] 1.02 | z-score ([15]; MELAS cybrid survival, CellTiter-Glo 48 h, stronger effect = higher value) -0.168 | viability [6, 20] 118% | viability [6, 21] 117% | viability [6, 22] 107% | viability [6, 23] 111% | viability [6, 24] 118% | viability [6, 25] 129% | viability [6, 26] 108% | viability [6, 28] 115% | viability [6, 29] 125% | viability [6, 30] 106% | viability [6, 31] 108% | viability [6, 32] 113% | viability [6, 33] 125% | viability [6, 34] 101% | viability [6, 35] 105% | viability [6, 36] 114% | viability [6, 37] 123% | viability [6, 38] 109% | viability [6, 39] 103% | viability [6, 40] 114% | viability [6, 41] 119% | viability [6, 44] 111% | viability [6, 45] 114% | viability [6, 49] 100% | z-score [7] -0.7
active: AC50 [13] 20.9 µM | AC50 [10] 20.9 µM | viability [6, 27] 95.8% | viability [6, 42] 93.8% | viability [6, 43] 96.5% | viability [6, 46] 96.5% | viability [6, 47] 92.3% | viability [6, 48] 92.1% | viability [6, 50] 43.4% | viability [6, 51] 87.5%

CC(C)C[C@@H](C(=O)N[C@H](C(=O)OC1CCCC1)c1ccccc1)[C@H](O)C(=O)NO
6800: cell count [5]
inactive: remaining activity [1] 125% | outcome [11] | fold change [4, 16] 1 | plate-normalised HSF1 focus index [5] 1.19 | z-score [7] 0.875
1.24: fold change [4, 17]
active: AC50 [13] 16.6 µM | AC50 [14] 23.5 µM
7280: cell count [4, 18] | cell count [4, 19]
3.49: SSMD [5]
